Most compounds without a hit are left out; they make up all but 12% or so of the library.
BAZ2B block – BAZ2B (human) inhibition. hit rate 4.4% among 360,000. AlphaScreen BAZ2B-H3K14Ac peptide displacement. Potency, µM (titrated, usually from 114 µM), for the others: at the top dose activity change, negative = inhibition, actives largely listed as inhibitors; also: potency is read from the fitted curve at half-maximal effect; % is scaled to controls: 0 for no effect and ±100 for the full control effect; nearly all actives have a fitted effect of over 60% in size
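Inhibition is scored as reduced AlphaScreen emission. The BAZ2B/b-H3(5-23)K14Ac complex (50 nM each) in PBS pH 7.4, 0.01% Tween-20 meets compound (up to 110 uM) for 30 min at RT before bead addition.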
PI5P4K alpha inh – blocks human PI5P4K alpha kinase activity; P48426; PI5P4Kalpha enzyme, ADP-Glo luminescence, 60 min; stronger effect = lower value; max response, %; hit rate 1.2% among 330,000; active = max response of -50% or lower; inconclusive = between -30% and -50%; inactive = -30% or higher; also: value at the top dose of about 77 µM; % is scaled to controls: 0 for no effect and ±100 for the full control effect
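Enzyme plus substrate dispensed, test compounds pinned in, then ATP (5 microM final) added. After 60 min at RT, ADP-Glo reagent 1 for 45 min and reagent 2 for 30 min preceded luminescence imaging.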
JMJD2A Tudor inh – JMJD2A Tudor domain (human) inhibition | Potency, µM (series often up to 114 µM), for the others: at the top dose activity change, negative = inhibition, hits mostly inhibitors | AlphaScreen JMJD2A-Tudor / H3K4me3 peptide binding | AID 504339 | O75164 | hit rate 4.4% among 390,000; also: potency is read from the fitted curve at half-maximal effect; % is scaled to controls: 0 for no effect and ±100 for the full control effect; nearly all actives have a fitted effect of over 50% in size
G9a block – blocks human histone lysine methyltransferase G9a; G9a H3K9 monomethylation, AlphaScreen, 2 h; Q96KQ7; AID 504332; hit rate 8.8% among 350,000; Potency, µM (highest dose often 102 µM), for inactives: at the highest dose activity, negative = inhibition, usual class: inhibitors; also: potency is read from the fitted curve at half-maximal effect; % is scaled to controls: 0 for no effect and ±100 for the full control effect; nearly all actives have a fitted effect of over 75% in size
Target sequence (Q96KQ7 913-1193 limits assumed): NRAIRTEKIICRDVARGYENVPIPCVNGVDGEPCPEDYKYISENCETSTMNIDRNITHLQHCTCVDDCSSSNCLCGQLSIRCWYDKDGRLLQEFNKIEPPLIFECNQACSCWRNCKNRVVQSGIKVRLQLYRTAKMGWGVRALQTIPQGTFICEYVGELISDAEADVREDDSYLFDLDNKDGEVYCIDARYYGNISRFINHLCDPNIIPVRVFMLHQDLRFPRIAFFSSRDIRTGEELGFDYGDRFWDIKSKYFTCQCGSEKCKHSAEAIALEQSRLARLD
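Chemiluminescent proximity detection of H3K9 monomethylation, read after 10 min bead incubation in the dark. Reaction: 20 nM G9a, 500 nM biotin-H3K9 peptide, 20 uM SAM cofactor, 2 h, room temperature, following 15 min enzyme-compound preincubation.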
HP1b chromo inh – HP1-beta chromodomain-methylated histone interaction inhibition; P83916; AlphaScreen HP1-beta / biotin-H3K9me3 peptide binding; Potency, µM (top dose mostly 114 µM), for the others: at the highest dose activity change, negative = inhibition, usual class: inhibitors; hit rate 0.56% among 390,000; also: potency is read from the fitted curve at half-maximal effect; nearly all actives have a fitted effect of over 70% in size
Target sequence (P83916 whole entry, looked up): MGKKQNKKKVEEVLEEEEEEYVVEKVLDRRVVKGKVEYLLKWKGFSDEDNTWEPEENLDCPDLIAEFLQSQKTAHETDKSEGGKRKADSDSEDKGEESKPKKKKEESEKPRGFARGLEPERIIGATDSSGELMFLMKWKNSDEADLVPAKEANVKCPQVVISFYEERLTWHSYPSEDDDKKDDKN
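HP1-beta protein (50 nM final) preincubated 30 min at room temperature with biotinylated H3(1-18)K9me3 peptide (50 nM) in PBS pH 7.4, 0.01% Tween-20, then compound added for 30 min. AlphaScreen streptavidin donor/nickel chelate acceptor beads (10 ug/mL final), 30 min dark, luminescence read.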
PLK1 PBD block – PLK1 (human) polo-box domain binding inhibition | Plk1 PBD binding of FITC phosphopeptide, fluorescence polarization | AID 720504 | Potency, µM, for the others: max response, negative = inhibition, actives largely listed as inhibitors | hit rate 2.8% among 360,000; also: potency is read from the fitted curve at half-maximal effect; series mostly up to about 57 µM; % is scaled to controls: 0 for no effect and ±100 for the full control effect; nearly all actives have a fitted effect of over 65% in size
* hit, by the source's call; u = inconclusive; x = no result given; ! = not confirmed by another sample; [ ] = remark or other dose. Unless noted, calls follow the shape of the dose curve; as a rule, active = well fitted curve in the direction sought with a large enough effect; inconclusive = small, poorly fitted or top-dose-only effect, or another doubt; inactive = no such curve, though single readings can be large; an effect the other way counts as inactive or inconclusive.

SMILES | BAZ2B block | PI5P4K alpha inh | JMJD2A Tudor inh | G9a block | HP1b chromo inh | PLK1 PBD block
O=C(c1ccco1)N1CCN(CC(=O)N2c3ccccc3CCc3ccccc32)CC1 | 18µM* | -6 | 1µM* | u | 14µM* | -2%
O=C(CSc1nccn1C1CCCC1)Nc1cccc(F)c1 | 79µM* | x | -29% | -16%[59 µM] | 9% | x
COc1ccccc1-c1nc(C#N)c(N2CCN(C(=O)c3ccco3)CC2)o1 | 1% | 6 | -1% | 51% | 23% | 2%
CSc1ccccc1C(=O)Nc1cccc([N+](=O)[O-])c1C | -6% | 0 | -6% | -49% | 27% | -2%
O=C(c1ccncc1)N1CCC[C@@]2(CCN(c3ccncc3)C2)C1 | x | x | x | 2%[12.7 µM] | x | x
CCOC(=O)c1ccc(N2C(=O)c3n[nH]c(-c4ccco4)c3C2c2ccc(O)c(OC)c2)cc1 (centres undefined) | x | x | u | 22µM* | u | x
COc1ccc(NC(=O)CCCS(=O)(=O)c2nc(-c3ccc(OC)c(OC)c3)cc(C(F)(F)F)n2)cc1OC | -4% | x | -14% | 16µM* | 37% | x
O=C(CSc1ccc(-c2ccccc2)nn1)NC1CCCCC1 | -3% | -23 | -5% | x | 13% | -29%
COc1ccc(-c2nc3c(C)cc(Br)cn3c2Cc2cccc(Cl)c2)cc1OC | x | 13 | x | x | x | -12%
CCOC(=O)c1c(C)[nH]c(-c2csc(C)n2)c1C | u | -4 | u | u | u | -19%
COc1ccccc1Nc1nc(N)nc(CCl)n1 | -14% | -2 | -1% | x | 36% | -16%
OCCN(CCO)c1ccc(C(c2ccc(Cl)cc2)c2ccc(N(CCO)CCO)cc2Cl)c(Cl)c1 | u | -7 | u | u | -8% | -8%
COc1ccc(Br)cc1CN1C(=O)NC2(CCCCCC2)C1=O | 5% | 4 | -8% | 31% | 17% | -5%
O=C(CCNS(=O)(=O)c1ccc(Br)s1)Nc1ccc(Br)cc1 | 2% | x | -4% | 12%[59 µM] | 39% | x
O=C(Nc1nc2nc(-c3ccccc3)cc(=O)n2[nH]1)c1ccc(F)cc1 | 79µM* | x | -10% | 15%[12.7 µM] | 30% | x
CCc1cc2c(SCC(=O)O)ncnc2s1 | 0% | x | -12% | 4%[59 µM] | 12% | -10%
COc1ccc(CNCc2ccco2)cc1OCc1ccccc1 | 79µM* | x | 13µM* | 13µM* | u | -8%
COc1ccc(OCCCN2CCCC(C)C2)cc1 (centres undefined) | -35% | -8 | -22%[57.1 µM] | 7.1µM* | u | 1%
CC[C@]12c3[nH]c4cc(-c5ccco5)ccc4c3CCN1C(=O)[C@@H](CC(=O)NCc1ccco1)C[C@@H]2C(=O)N1CCN(C(=O)C2CC2)CC1 | x | -19 | u | x | -3% | u
Cc1nn(Cc2ccccc2)c(C)c1C(=O)N1CCN(S(=O)(=O)/C=C/c2ccccc2)CC1 | 14% | 1 | -10% | u | 33% | -3%
Cc1ccc(Nc2ccc3cc(S(=O)(=O)N4CCC(C)CC4)ccc3n2)c(Cl)c1 | -7% | x | 20% | 16µM* | 55% | x
Oc1ccccc1C1C=C(c2ccc3c(c2)OCO3)NC(c2cccc(Cl)c2)N1 (centres undefined) | x | x | 2%[57.1 µM] | x | 7%[57 µM] | x
Cc1ccc(F)cc1NC(=O)CSCc1nc2sc(C)c(C)c2c(=O)[nH]1 | -2% | -11 | -22% | 40µM* | 12% | u
COc1ccc(-c2nc(N3CCCCCC3)sc2C(=O)c2ccccc2)cc1 | 4% | 12 | 15% | 24%[59 µM] | 28% | -12%
Cc1ccc(-n2c(-c3ccncc3)n[nH]c2=S)cc1 | -2% | 1 | 22µM* | 8.9µM* | 5% | 0%
CCOc1cccc(/C(O)=C2/C(=O)C(=O)N(Cc3cccnc3)C2c2ccco2)c1 (centres undefined) | -23% | x | u | u | 15% | -15%
CCc1nnc2c(NCCc3ccc(OC)c(OC)c3)nc3ccccc3n12 | u | -18 | 32µM*! | 4% | 10% | 27µM*
COc1ccc(C2NC(Cc3ccccc3)(C(=O)O)C3C(=O)N(c4ccccc4OC)C(=O)C23)cc1 (centres undefined) | 4% | -2 | 1% | 50µM* | 17% | -18%
CCOC(=O)c1cccc(NC(=O)CCn2c(=O)oc3ccccc32)c1 | 2% | 0 | -10% | 17% | -13% | 2%

Screening data from PubChem BioAssay.
